MCF10A rereplic = induces DNA re-replication in MCF 10a normal breast cells; MCF 10A DNA re-replication, Hoechst nuclear intensity, 48 h; Potency, µM (titrated, usually from 46.1 µM), for the others: top-dose activity, positive = re-replication, actives largely listed as activators; actives 2.9% (n = 350,000); AID 624296; note: % of control where 0% means no effect; nearly all actives have a fitted effect of over 50% in size
VP16 counter = counter-screen for ROR gamma inhibitors: Gal4-VP16 reporter; Drosophila S2 Gal4-VP16 UAS-luciferase, luminescence, 20 h; AID 2546; Potency, µM (titrated, usually from 53.6 µM), for the others: at the highest dose activity, negative = inhibition, most hits filed as inhibitors; actives 3.5% (n = 310,000);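 note: Gal4-VP16 expression switched on by copper sulfate through the metallothionein promoter; % is set by controls: 0 for no effect and ±100 for the full control effect; nearly all actives have a fitted effect of over 50% in size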
SW480 rerep = DNA re-replication induction in SW480 cells. SW480 DNA re-replication, Hoechst DNA content imaging, 48 h. Potency, µM (top dose mostly 46.1 µM), without a hit: top-dose re-replication activation, usual class: activators. actives 1.8% (n = 340,000). AID 624297; note: % of control where 0% means no effect; nearly all actives have a fitted effect of over 55% in size
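Image-based DNA-content assay: after two days of treatment, nuclei were labelled with the DNA dye Hoechst and imaged, and hits were compounds raising the count of nuclei showing high fluorescence intensity.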
RORg inh = inhibitors of mouse ROR gamma transcriptional activity. P51450. Drosophila S2 Gal4-RORgamma UAS-luciferase reporter, 20 h. Potency, µM (highest dose often 53.6 µM), inactives show at the top dose activity change, negative = inhibition, actives largely listed as inhibitors. actives 5.4% (n = 310,000); note: % is set by controls: 0 for no effect and ±100 for the full control effect; nearly all actives have a fitted effect of over 60% in size
Target sequence (P51450 whole entry, looked up, the tested form may be a part): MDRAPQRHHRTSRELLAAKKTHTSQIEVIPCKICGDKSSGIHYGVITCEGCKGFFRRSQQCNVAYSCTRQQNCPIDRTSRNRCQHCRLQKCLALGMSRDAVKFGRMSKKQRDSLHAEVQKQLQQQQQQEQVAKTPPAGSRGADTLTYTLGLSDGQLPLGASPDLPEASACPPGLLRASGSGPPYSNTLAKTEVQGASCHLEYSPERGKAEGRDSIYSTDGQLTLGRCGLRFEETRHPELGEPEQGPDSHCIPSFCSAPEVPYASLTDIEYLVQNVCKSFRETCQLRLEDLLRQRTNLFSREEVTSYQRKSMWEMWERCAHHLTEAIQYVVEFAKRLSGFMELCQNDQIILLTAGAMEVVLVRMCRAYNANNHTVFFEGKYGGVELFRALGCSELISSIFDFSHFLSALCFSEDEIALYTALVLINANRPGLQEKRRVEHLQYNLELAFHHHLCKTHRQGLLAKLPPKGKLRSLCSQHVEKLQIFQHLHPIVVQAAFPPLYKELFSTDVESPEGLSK
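A Gal4/UAS one-hybrid system in insect cells: metallothionein-promoter Gal4–ROR gamma fusion plus Photinus luciferase reporter. Copper sulfate 700 uM final, 20 hr ambient incubation, luminescent detection after 10 min with reagent.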
ELG1 DNA repair = inhibitors of ELG1-dependent DNA repair in HEK293T cells; HEK293T ELG1-luciferase reporter, luminescence, 16 h; DNA damage induced by 5-fluorouridine; Potency, µM (top dose mostly 46.1 µM), for the others: at the highest dose activity change, negative = inhibition, hits mostly inhibitors; actives 2.3% (n = 330,000); AID 504467; note: % is set by controls: 0 for no effect and ±100 for the full control effect; nearly all actives have a fitted effect of over 55% in size
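In this reporter screen, reduction of luminescence relative to DMSO vehicle indicated activity. Compounds and 5-fluorouridine were added together to 2,000 cells per well, incubated for 16 hr at 37 °C, then developed with ONE-Glo.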
An asterisk follows results filed as active; ? = inconclusive; . = no result shown; [ ] = remark or other dose. Shown are actives, neighbours in structure and some others; about 10% of the full set was active somewhere. Calls come from the whole dose curve; as a rule, active = well fitted curve in the direction sought with a large enough effect; inconclusive = small, poorly fitted or top-dose-only effect, or another doubt; inactive = no such curve, though single readings can be large; an effect the other way counts as inactive or inconclusive. Potency is the fitted concentration of half-maximal effect.

SMILES	MCF10A rereplic	VP16 counter	SW480 rerep	RORg inh	ELG1 DNA repair
CCS(=O)(=O)Nc1cccc(C2=NN(C(=O)c3ccco3)C(c3ccco3)C2)c1 (stereo not given)	13µM*	6%	13µM*	8%	-14%
Cc1ccc(C)c(NC(=O)C2CCCN2/C=C/C(=O)C(F)(F)F)c1 (stereo not given)	-1%	0%	-25%	-4%	8%
Cn1c(SCc2ccccc2C#N)nnc1-c1ccncc1	-11%	5%	-4%	8%	11%
CCCNC(=O)OC[C@@H]1O[C@H](CCO/N=C2\c3cc(OC)ccc3O[C@H](c3cccc(OC)c3)[C@H]2O)C=C[C@@H]1Oc1ccc(OC)cc1	.	-6%[10 µM]	.	21%[10 µM]	.
CCCCN=C1NN=C(c2ccc3c(c2)OCCO3)CS1	12%	7.9µM*	?	4.5µM*	?
CCOC(=O)c1oc2ccccc2c1NC(=O)c1ccccc1OC	?	-3%	?	27%	?
COC(=O)c1cccc(NC(=O)/C=C/c2cccc([N+](=O)[O-])c2)c1	17%	?	3%	-30%	?
COCc1cc(=O)n2[nH]c(-c3ccccc3)cc2n1	-1%	2%	-2%	23%	?
Cc1noc(C)c1CSc1nc2ccccc2c(=O)n1-c1ccccc1	7.3µM*	-3%	13µM*	-22%	-18%
CCCCN(c1ccccc1)S(=O)(=O)c1cccc2cccnc12	2%	14µM*	2%	-35%	?
CC1(C)[C@@H]2CC[C@@]1(C)C(=O)C2	11%	1%	8%	-9%	.
O=C(NCc1ccc(Cl)cc1)c1ccc(S(=O)(=O)N2CCCCC2)cc1	11%	.	-4%	.	-1%
O=C(Nc1ccc(NC(=O)c2ccco2)c(Cl)c1)c1ccc2c(c1)OCCO2	?	?	-5%	?	?
CSc1nc(=NC(C)=O)ss1	29%	-19%	-6%[9.22 µM]	3.2µM*	?
C=CCn1c(CNS(=O)(=O)c2ccc(F)cc2)n[nH]c1=S	1%	1%	-4%	-14%	1%
Cc1ccccc1/C=N/Nc1nc2ccccc2c(=O)n1O	4%	?	?	7.1µM*	26%
S=C(NCc1ccc(Cl)cc1)NN1CCOCC1	-1%	?	0%	10µM*	11%
CCN1CCCc2cc(CN(CCN3CCOCC3)C(=S)Nc3cccc(OC)c3)ccc21	12%	-3%[10 µM]	23%	7.1µM*	?
CCC(=O)NC(=S)Nc1cccc(NC(=O)c2ccccc2)c1	4%	?	12%	5µM*	?
CC1=C(C(=O)OC(C)C)C(c2ccc(C)o2)C(C(=O)OC(C)C)=C(C)N1	-14%	-25%	0%	28%	18µM*
O=C(COC(=O)CCC(=O)c1ccccc1)Nc1nnc(-c2ccccc2)o1	1%	.	-12%	.	26%
C/C(=N\NC(=O)COc1ccccc1[N+](=O)[O-])c1cccc(NC(=O)c2ccncc2)c1	?	-24%	-2%	-35%	9.2µM*
C=CCn1c(CCC(O)CCCCC)n[nH]c1=S (stereo not given)	?	-12%	-8%	?	10%
CCOC(=O)c1cc2c(ccn2C)n1CC(=O)N(Cc1ccccc1)c1ccc(F)cc1	?	?	18%	-1%	-31%
CC(=O)Nc1c(S(=O)(=O)c2ccccc2)c2nc3ccccc3nc2n1Cc1ccccc1	-3%	-5%	-1%	32%	-1%
SMILES	MCF10A rereplic	VP16 counter	SW480 rerep	RORg inh	ELG1 DNA repair
O=[N+]([O-])c1ccc(C2=NN(c3ccccc3)C(c3ccco3)C2)cc1 (stereo not given)	4%	25%	-3%	21%	12%
Cc1cc(-n2c(C)cc(C(=O)COc3cc(F)ccc3[N+](=O)[O-])c2C)no1	?	.	13µM*	.	-14%
CN(C)S(=O)(=O)c1ccc(C(=O)Nc2nnc(-c3ccco3)o2)cc1	?	3.2µM*	?	1µM*	?
Cc1ccc(NC(=S)NC2CCCC2)c(C)c1	-2%	6.3µM*	2%	7.1µM*	3%
NNC(=O)c1ccc(Cn2cc(Br)cn2)o1	-2%	5%	-18%	13%	1%
C/C(=N\NC(=O)c1ccc(Br)cc1)c1cccc(NC(=O)c2cccnc2)c1	-1%	1%[10 µM]	-12%	18µM*	-4%
COc1ccc(NC(=O)NC2(C(=O)N3CCN(C)CC3)CCCCC2)cc1	9%	-1%	-6%	2%	?
CN1/C(=C\C=O)C(C)(C)c2ccccc21	-1%	-9%	-6%	?	-1%
COc1ccc(-n2c(C)cc(C(=O)CSc3ccc(NC(C)=O)cc3)c2C)cc1	16µM*	?	13%	?	7%
Cc1ccc(C2=NN(C(=O)CNCCO)C(c3cccs3)C2)cc1 (stereo not given)	13%	15%	-19%	6%	?
CCN1CCc2nc3sc(C(=O)N4CCc5ccccc5C4)c(N)c3cc2C1	18µM*	4%	3%	12%	8%
Cc1ccc(Nc2nc(N)c([N+](=O)[O-])c(N3CCOCC3)n2)cc1C	14%	-14%	9%	?	13µM*
CCOc1ccccc1N(CC(=O)NC1CCCC1)S(=O)(=O)c1ccc(C)cc1	-2%	9%	2%	13%	?
Cc1cc(NC(=O)c2cccc(COc3ccc(Br)cc3)c2)no1	7%	?	-15%	7.1µM*	?
Cc1noc(C)c1CSc1nc2sc3c(c2c(=O)n1C)CCCC3	?	-2%	8%	-17%	23µM*
Cn1c(SCC(=O)N2CCN(c3ccccc3)CC2)nnc1-c1cc2ccccc2o1	1%	2%	-1%	16%	13µM*
CCOC(=O)N1CCN(Cc2nc(N)nc(Nc3ccc(Oc4ccccc4)cc3)n2)CC1	?	?	0%	33%	12µM*
CCCCn1c(SCC(=O)NC(C)CC)nc2ccc(N3CCOCC3)cc2c1=O (stereo not given)	0%	20µM*	-9%	1.3µM*	-2%
Cc1[nH]n(-c2ccccc2)c(=O)c1N=Nc1cccc(S(=O)(=O)N2CCOCC2)c1	16%	?	-11%	7.9µM*	-6%
CCOc1ccc(Br)cc1C(=O)N/N=C/c1cccc(C)n1	18µM*	-12%	-1%	-23%	?
